Source: PubChem BioAssay (NCI)
About 83,000 compounds went through this panel and 20% of them were active in at least one assay; those are over-represented in the sample as a whole.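 48-hour exposure, single concentration, 96-well plates; percent growth endpoint where 0 means no net growth. Active: below 10.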 Calls of active or inactive are those of the source.

The molecules below were run on MDA-MB-468 breast (assay: NCI-60 one-dose screen, 48 h (100 = growth as untreated, 0 = no growth, -100 = all killed)). Conditions: 10 µM unless noted.

| Compound | growth |
| --- | --- |
| CC1(c2ccc(Br)cc2)NC(=O)NC1=O (stereo not given) | 110% (inactive) |
| Cc1cc(C(=O)Nc2ncnc3nc[nH]c23)no1 | 96.4% (inactive) |
| COC(=O)c1ccc2[nH]c(O)c(C(=Nc3ccc(N(C)C(=O)CN4CCN(C)CC4)cc3)c3ccc(C)cc3)c2c1 | -50.1% (active) |
| CCSCC1CC(O)(c2ccccc2)CC(c2ccc(F)cc2)O1 (stereo not given) | 8.89% (active) |
| Cc1cc(S(=O)(=O)N(C)C)cc(NCC(=O)NC(=O)NCC(C)C)c1C | 104% (inactive) |
| Cc1cc(C)n(C(=O)c2nn(-c3ccc(Cl)cc3)cc2O)n1 | 64.6% (inactive) |
| O=C(NC1CCN(Cc2ccccc2)CC1)c1cc2nc(-c3ccc(Cl)s3)cc(C(F)(F)F)n2n1 | -66.2% (active) |
| CC(=O)N1N=C(c2ccc(Cl)cc2)CC1c1sc(Cl)nc1Cl (stereo not given) | 74.9% (inactive) |
| CCCCCN1C=C/C(=C\C(=O)N(C)c2ccc(Br)cc2)c2ccccc21 | 73.8% (inactive) |
| O=S(=O)(NCCNc1nccc(-c2c(-c3ccc(O)cc3)nc3sccn23)n1)c1cccc2ccccc12 | 94.6% (inactive) |
| CN(C)c1ccc(/C=C/C2=[N+](C)c3ccccc3C2(C)C)cc1 | 6.5% (active) |
| OCc1nnn(-c2ccccc2)c1CO | 125% (inactive) |
| CCOC(=O)c1c(NC(=O)C2CCCCC2C(=O)O)sc2c1CCCC2 (stereo not given) | 103% (inactive) |
| CC(C)CC(=O)C(CCc1ccccn1)C(C)C (stereo not given) | 109% (inactive) |
| CCCCCN1C=C/C(=C\C(=O)n2ccc3ccccc32)c2ccccc21 | 73% (inactive) |
| Nc1ncnc2c1N=C(c1ccc(F)cc1)CC(c1sc(Cl)nc1Cl)N2 (stereo not given) | 91.4% (inactive) |
| N=C(N)c1ccc(-c2ccc(-c3ccc(Cl)cc3Cl)s2)cc1F | -63.5% (active) |
| COc1cc(C(=O)Nc2cc(O)c(CC=C(C)C)c(O)c2)cc2c1O[C@]1(C)CC[C@@H](O)C(C)(C)[C@H]1C2 | 36.3% (inactive) |
| COc1ccc(-c2cn[nH]c2-c2ccc(OC)c(O)c2)cc1 | 47.1% (inactive) |
| COc1ccc(C/C(C)=C(\c2ccc(Cl)cc2)c2ccc(OCCN3CCCCCC3)cc2)cc1 | 70.9% (inactive) |

| Compound | growth |
| --- | --- |
| [O-]/[N+](=C\C=C\c1ccccc1)c1ccccc1 | 113% (inactive) |
| O=C(Nc1ccc(/C=C2\SC(=O)N(Cc3ccc(OC(F)(F)F)cc3)C2=O)cc1)c1ccc(Cl)c([N+](=O)[O-])c1 | 12.5% (inactive) |
| COc1ccc(Oc2nc(NC3CCCC3)nc(Sc3ccc(OC)cc3)n2)cc1 | 93% (inactive) |
| Cc1ccccc1NC(=O)/C=C/c1ccc(OCCOc2ccc3c(C)cc(=O)oc3c2)cc1 | 104% (inactive) |
| O=C(N=Nc1c(O)[nH]c2ccccc12)Nc1ccc(Br)cc1 | 70.5% (inactive) |
| CC(C)CC(NC(=O)C(CCCN=C(N)N)NC(=O)OCc1ccccc1)C(=O)NC(CNC(=O)/C=C/c1ccccc1)C(C)C (stereo not given) | 94.4% (inactive) |
| O=C(NNC(=O)c1ccc(-n2cc(-c3ccccc3)nn2)cc1)Nc1ccccc1 | 109% (inactive) |
| CCOc1c(Br)cc(C2C(C(=O)OC)=CN(C)C=C2C(=O)OC)cc1OC | 0.386% (active) |
| COC(=O)/C=C/C(=O)NC(N)=O | 90.8% (inactive) |
| CSc1nc2sc3c(c2c(=O)n1-c1ccc([N+](=O)[O-])cc1)CCCCC3 | 83% (inactive) |
| Cc1cc(Nc2ccc(OCc3ccccc3)cc2)nc2cc(O)ccc12 | 6.48% (active) |
| COc1ccc(C2CC(c3ccc(N(C)C)cc3)=NN2c2ccc(S(N)(=O)=O)cc2)cc1 (stereo not given) | 57.6% (inactive) |
| Nc1nc(Cn2c(-c3nonc3N)nc3ccccc32)nc(N2CCCCC2)n1 | 72.8% (inactive) |
| Cc1ccc2c(c1)C(=O)/C(=C/c1cccc(F)c1)S2 | 84.7% (inactive) |
| c1cc(-c2nnc(SSc3ncnc4nc[nH]c34)o2)ccn1 | -9.07% (active) |
| Cc1cc(C#Cc2ccccc2)ccc1-n1c(/C=C/c2ccc(F)cc2)nc2ccccc2c1=O | 49.3% (inactive) |
| CC(=O)Nc1cccc(Cl)c1C | 103% (inactive) |
| COc1cccc(NC(=O)c2sc3nc(C)c(C(C)=O)cc3c2N)c1 | -14.8% (active) |
| COC(=O)[C@]1(C)CCC[C@]2(C)[C@H]3C[C@H]4C(C(C)C)=C[C@]3(CC[C@H]21)[C@H]1[C@@H]4[C@@H](OCCC#N)CC[C@@H]1OCCC#N | -6.32% (active) |
| CC[C@H](Nc1nc(N)nc(C2CC2)c1C#N)c1nc2cccc(NCc3ccc(C(=O)NO)cc3)c2c(=O)n1-c1ccccc1 | -23% (active) |
